Source: PubChem BioAssay (National Center for Advancing Translational Sciences (NCATS))
DT40 TDP1 CPT: qHTS for Inhibitors of human tyrosyl-DNA phosphodiesterase 1 (TDP1): qHTS in cells in presence of CPT; chicken DT40 Tdp1-/-;hTDP1 cells + 20 nM CPT, ATP luminescence, 48 h; Potency, µM (titrated, usually from 46.2 µM), without a hit: at the highest dose activity change, negative = growth inhibition, usual class: inhibitors; actives 12% (n = 420,000); AID 686979, 2013; further: potency means the concentration at half of the fitted maximal effect; on the % scale 0 is the no-effect control and ±100 the full control effect; nearly all actives have a fitted effect of over 55% in size
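Cell growth measured by CellTiter-Glo luminescence after a minimum 48 h, 37 C compound exposure with 20 nM CPT in Tdp1-knockout DT40 cells stably expressing hTDP1, seeded 400/well; qHTS titration format.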
TGFb SMAD3 inh: qHTS for Inhibitors of TGF-b; HepG2 CAGA-GFP TGF-b/SMAD3 reporter, GFP fluorescence, 18 h; TGF-beta stimulated, 500 pg/mL final; Potency, µM (series often up to 46.1 µM), without a hit: at the highest dose activity, negative = inhibition, hits mostly inhibitors; actives 1.2% (n = 410,000); further: potency means the concentration at half of the fitted maximal effect; on the % scale 0 is the no-effect control and ±100 the full control effect; nearly all actives have a fitted effect of over 65% in size
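Using HEPG2 CAGA-GFP reporter cells at 1000 cells/well, we pinned test compounds, stimulated with recombinant TGF-beta (500 pg/mL final) and measured total well GFP after 18 h.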
TDP1 block: qHTS Assay for Inhibitors of Tyrosyl-DNA Phosphodiesterase (TDP1). Tyrosyl-DNA phosphodiesterase 1 (Homo sapiens), Q9NUW8. recombinant TDP1, AlphaScreen DNA substrate cleavage. Potency, µM (series often up to 130 µM), for inactives: at the top dose activity change, negative = inhibition, usual class: inhibitors. actives 0.28% (n = 350,000). AID 485290, 2010; further: potency means the concentration at half of the fitted maximal effect; on the % scale 0 is the no-effect control and ±100 the full control effect; nearly all actives have a fitted effect of over 40% in size
Target sequence (Q9NUW8 whole entry, looked up): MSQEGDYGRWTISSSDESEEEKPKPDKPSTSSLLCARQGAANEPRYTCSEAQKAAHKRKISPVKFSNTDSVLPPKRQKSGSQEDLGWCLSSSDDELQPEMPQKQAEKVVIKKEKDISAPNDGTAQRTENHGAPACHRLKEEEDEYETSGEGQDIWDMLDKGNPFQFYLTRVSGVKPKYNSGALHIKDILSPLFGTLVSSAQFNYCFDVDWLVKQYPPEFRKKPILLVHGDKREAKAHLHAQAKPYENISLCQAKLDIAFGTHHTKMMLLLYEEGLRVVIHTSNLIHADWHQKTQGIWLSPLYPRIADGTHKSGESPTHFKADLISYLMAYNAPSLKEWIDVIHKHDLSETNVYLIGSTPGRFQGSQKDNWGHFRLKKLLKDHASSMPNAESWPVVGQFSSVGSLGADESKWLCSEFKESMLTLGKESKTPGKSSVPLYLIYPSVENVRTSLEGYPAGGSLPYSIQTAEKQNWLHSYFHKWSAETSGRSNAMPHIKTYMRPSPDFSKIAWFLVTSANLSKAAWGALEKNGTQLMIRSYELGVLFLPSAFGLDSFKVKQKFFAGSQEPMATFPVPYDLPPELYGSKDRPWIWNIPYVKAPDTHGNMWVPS
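E. coli-derived human Tdp1, 1 nM final. Cpd preinc 15 min RT; substrate 15 nM final, 5 min RT; AS bead mix 10 ug/ml final, 10 min RT. Signal loss = tyrosine-FITC cleavage. No-enzyme wells = max signal.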
DT40 TDP1 no CPT: qHTS for Inhibitors of human tyrosyl-DNA phosphodiesterase 1 (TDP1): qHTS in cells in absence of CPT. DT40 Tdp1-/- hTDP1 cells, no CPT, ATP luminescence, 48 h. actives 15% (n = 420,000). Potency, µM (series often up to 46.2 µM), for the others: at the top dose activity change, negative = growth inhibition, actives largely listed as inhibitors; further: potency means the concentration at half of the fitted maximal effect; on the % scale 0 is the no-effect control and ±100 the full control effect; nearly all actives have a fitted effect of over 55% in size
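Seeded 400 DT40-hTDP1 cells/well (vehicle DMSO, no 20 nM CPT); pinned compounds; ≥48 hr at 37 °C; CellTiter-Glo luminescence as viability measure.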
HepG2 tox: qHTS for Inhibitors of TGF-b: Cytotox Counterscreen; HepG2 CAGA-GFP viability, ATP luminescence, 18 h; actives 0.76% (n = 410,000); Potency, µM (doses to about 46.1 µM), without a hit: at the top dose activity change, negative = cytotoxicity, most hits filed as cytotoxic; further: potency means the concentration at half of the fitted maximal effect
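HepG2 CAGA-GFP cells (1000/well, DMEM with 1% FBS) received compound, then TGF-beta at 500 pg/mL final, and were incubated 18 hours at 37 degrees C. Viability was read by CellTiter-Glo luminescence. Media-only wells were set as complete cell-killing and DMSO as no toxicity.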
IL-1B inflam inh: qHTS for Inhibitors of Inflammasome Signaling: IL-1-beta AlphaLISA Primary Screen; activity change, % at 57.5 µM; actives 4.7% (n = 360,000); AID 743279, 2014; THP-1 LPS/ATP IL-1B secretion, AlphaLISA, 16 h; hits give low values; in the data active means activity change below about -50%; inconclusive means mostly about -30% to -49%; further: on the % scale 0 is the no-effect control and ±100 the full control effect
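Secreted IL-1B measured by AlphaLISA bead assay after 16 h compound exposure of THP-1 cells; compounds (final up to 57.5 uM) added 1 h before LPS (250 ng/mL) and ATP (1.25 mM) stimulation; lower signal means less secretion.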
Numbers without * were called inactive; i = inactive; ? = inconclusive; / = not tested or not shown; [ ] = dose if it differs, or a comment. Only some compounds are listed: those with a hit (about 18% of all), similar ones and a draw of the others. Unless noted, the call rests on the fitted dose curve; in most records, active means well fitted curve in the direction sought with a large enough effect; inconclusive means small, poorly fitted or top-dose-only effect, or another doubt; inactive means no such curve, though single readings can be large; an effect the other way counts as inactive or inconclusive.

SMILES	DT40 TDP1 CPT	TGFb SMAD3 inh	TDP1 block	DT40 TDP1 no CPT	HepG2 tox	IL-1B inflam inh
COC(=O)c1ccc2c(c1)sc(=NC(=O)CCS(=O)(=O)c1ccccc1)n2C	?	3%	/	?	5%	-21
CCC1Nc2ncnc(N3CCN(c4ccccc4)CC3)c2N(Cc2ccc(Br)cc2)C1=O (configuration not stated)	21µM*	-31%	/	?	-6%	?
COc1cccc2cc(C(=O)NCc3ccc(Cl)cc3)c(=N)oc12	23µM*	-5%	-5%	?	1%	-91*
C/C(=N\O)c1cc(Cl)ccc1O	6%	2%	6%	4%	10%	-26
CSc1nnc(-c2cc[n+](C)cc2)n1CCO	-1%	1%	3%	2%	4%	25
Cc1ccccc1NC(=O)CSc1nc(-c2ccc(F)cc2)nc2c1Cc1ccccc1O2	18%	11%	1%	-9%	-16%	/
O=C(NCc1ccccn1)c1ccc2c(=O)n3nc(Nc4ccccc4)sc3nc2c1	?	2%	-21%	0%	11%	-15
COc1ccc(CNC(=O)c2cnc3ccc(C)cn3c2=O)cc1	-1%	7%	5%	-5%	1%	/
COc1ccc(N2C(=O)CC(Sc3nccc(C)n3)C2=O)c(OC)c1 (configuration not stated)	?	3%	/	?	14%	18
Cc1ccc(NC(=O)c2ccc(N/N=C/c3cccc(O)c3)c([N+](=O)[O-])c2)cc1	9.2µM*	-3%	1%	12µM*	-6%	52
NC(=O)CC(NC(=O)c1ccccc1)c1ccc(N2CCCCCC2)c([N+](=O)[O-])c1 (configuration not stated)	?	-21%	/	12µM*	6%	12
O=C(CSc1ccccc1)N1CCCC(Nc2ccccc2)C1 (configuration not stated)	?	-9%	3%	?	-12%	8
COCOCCn1cc(CN2CCS(=O)(=O)N(Cc3ccc(-c4cccc(N(C)C)c4)cc3)C(C(C)C)C2=O)nn1 (configuration not stated)	15µM*	-25%	/	21µM*	-31%	-10
COCc1nc2ccccc2n1CCOc1ccccc1OC	-25%	3%	4%	-18%	1%	17
Cc1ccc(S(=O)(=O)n2cccc2C)cc1	?	-3%	/	-2%	-22%	4
Cc1ccccc1N1CCN(Cc2c[nH]c3ccccc23)CC1	3.7µM*	?	-1%	6.5µM*	10µM*	?
C[C@H](CO)N1C[C@H](C)[C@@H](CN(C)Cc2ccc(-c3ccccc3)cc2)Oc2c(NS(=O)(=O)c3cn(C)cn3)cccc2C1=O	?	3.2µM*	11%	?	3%	20
COc1ccc(C2=NN(C(=O)c3ccco3)C(c3cc4ccccc4nc3Cl)C2)cc1 (configuration not stated)	?	-25%	/	?	-20%	10
NC(=O)CC(NC(=O)c1ccccc1)c1ccc(N2CCN(c3ccc(F)cc3)CC2)c([N+](=O)[O-])c1 (configuration not stated)	18µM*	?	/	8.2µM*	-10%	-12
CCCNC(=O)OC[C@@H]1O[C@H](CCO/N=C\C[C@H]2C=C[C@H](OC(C)=O)[C@@H](COC(C)=O)O2)C=C[C@@H]1Oc1ccc(OC)cc1	/	/	9%[21 µM]	/	/	/
O=C(NCCCNc1ccc(C(F)(F)F)cc1[N+](=O)[O-])c1cc(F)c(F)cc1Cl	?	-39%	4%	18µM*	-16%	-22
CC(C)n1ncc2c(C(=O)N3CCN(c4ccc(F)cc4)CC3)cc(-c3ccccc3)nc21	?	-11%	3%	?	-1%	-58*
Cc1nn2c(=O)cc(COC(=O)COc3ccc(F)cc3)nc2s1	11%	?	-5%	-10%	0%	/
CCN1CCCC1CNC(=O)c1ccc2c(c1)NC(=O)/C(=C\c1ccc(OC)c(OC)c1)S2 (configuration not stated)	?	13µM*	3%	16µM*	13µM*	26
CCC1CN(C(=O)N2CCC(C(=O)NCc3cc(OC)ccc3OC)CC2)c2ccccc2O1 (configuration not stated)	18µM*	-27%	-1%	18µM*	-7%	/
SMILES	DT40 TDP1 CPT	TGFb SMAD3 inh	TDP1 block	DT40 TDP1 no CPT	HepG2 tox	IL-1B inflam inh
CN(CCC1CCCCO1)C(=O)c1cc(COc2ccc(F)cc2F)on1 (configuration not stated)	?	-6%	0%	?	-60%	11
Nc1ccc(C=C2C=Cc3ccccc32)cc1	4%	-7%	/	1%	-2%	-74*
O=C(OCc1cc(=O)n2nc(-c3cccs3)sc2n1)c1ccccc1Br	-3%	-6%	2%	-20%	3%	/
O=C(CN1C(=O)S/C(=C\C=C\c2ccccc2)C1=O)Nc1cccc(O)c1	?	?	6%	?	-18%	-110*
CCc1ccc(C(O)c2ncc(-c3ccccc3OC)[nH]2)cc1 (configuration not stated)	23µM*	1%	/	18µM*	-22%	33
O=C1c2ccccc2C(=O)C1c1ccncc1	?	30%	-1%	23µM*	-9%	-21
Cc1cc(C(=O)NC2CCCc3ccccc32)ccc1[N+](=O)[O-] (configuration not stated)	?	1%	2%	?	-6%	-14
Cc1cc(C)cc(N=Cc2ccc([N+](=O)[O-])s2)c1	2.6µM*	11µM*	0%	2.6µM*	-55%	-104*
O=C(COC(=O)c1ccc(F)cc1F)Nc1cc(S(=O)(=O)N2CCOCC2)ccc1Cl	-1%	-10%	0%	-22%	-5%	-9
CCOc1ccc(S(=O)(=O)Nc2cccc(-c3ccc(N4CCCC4)nn3)c2)cc1	7.3µM*	-29%	-1%	?	-23%	/
CC/C=C/C(=O)N1CC2(CC(c3cccc(NC(=O)COc4ccc(Cl)cc4)c3)=NO2)C[C@H]1C(N)=O (some centres not stated)	29µM*	-18%	-1%	?	-14%	?
CCOC(=O)C1CN(S(=O)(=O)c2ccc(Cl)cc2)c2cc(S(=O)(=O)CC)ccc2O1 (configuration not stated)	15%	-1%	-2%	1%	1%	-23
COc1cccc(NC(=O)CN(C)C(=O)CCc2nc3sc4c(c3c(=O)[nH]2)CCCC4)c1	-5%	8%	-5%	-12%	-3%	3
